The supplement of paper PMC11732987, “Enantioselective OTUD7B fragment discovery through chemoproteomics screening and high-throughput optimisation” (Communications Chemistry, 2025)
A number with no mark means an inactive call.

Tests used:
Test in all cases: log2 ratio of Biotin-Ahx-Ub-VS probe labelling (fragment/DMSO); higher = less target engagement (more negative = stronger competition), active = hit call of the paper (q ≤ 0.05, log2 ratio ≤ -1)
Conditions in all cases: compound concentration: 200 uM; treatment time: 3 h
USP42 = target: T1, USP42 (UniProt Q9H9J4)
T1 sequence (whole entry): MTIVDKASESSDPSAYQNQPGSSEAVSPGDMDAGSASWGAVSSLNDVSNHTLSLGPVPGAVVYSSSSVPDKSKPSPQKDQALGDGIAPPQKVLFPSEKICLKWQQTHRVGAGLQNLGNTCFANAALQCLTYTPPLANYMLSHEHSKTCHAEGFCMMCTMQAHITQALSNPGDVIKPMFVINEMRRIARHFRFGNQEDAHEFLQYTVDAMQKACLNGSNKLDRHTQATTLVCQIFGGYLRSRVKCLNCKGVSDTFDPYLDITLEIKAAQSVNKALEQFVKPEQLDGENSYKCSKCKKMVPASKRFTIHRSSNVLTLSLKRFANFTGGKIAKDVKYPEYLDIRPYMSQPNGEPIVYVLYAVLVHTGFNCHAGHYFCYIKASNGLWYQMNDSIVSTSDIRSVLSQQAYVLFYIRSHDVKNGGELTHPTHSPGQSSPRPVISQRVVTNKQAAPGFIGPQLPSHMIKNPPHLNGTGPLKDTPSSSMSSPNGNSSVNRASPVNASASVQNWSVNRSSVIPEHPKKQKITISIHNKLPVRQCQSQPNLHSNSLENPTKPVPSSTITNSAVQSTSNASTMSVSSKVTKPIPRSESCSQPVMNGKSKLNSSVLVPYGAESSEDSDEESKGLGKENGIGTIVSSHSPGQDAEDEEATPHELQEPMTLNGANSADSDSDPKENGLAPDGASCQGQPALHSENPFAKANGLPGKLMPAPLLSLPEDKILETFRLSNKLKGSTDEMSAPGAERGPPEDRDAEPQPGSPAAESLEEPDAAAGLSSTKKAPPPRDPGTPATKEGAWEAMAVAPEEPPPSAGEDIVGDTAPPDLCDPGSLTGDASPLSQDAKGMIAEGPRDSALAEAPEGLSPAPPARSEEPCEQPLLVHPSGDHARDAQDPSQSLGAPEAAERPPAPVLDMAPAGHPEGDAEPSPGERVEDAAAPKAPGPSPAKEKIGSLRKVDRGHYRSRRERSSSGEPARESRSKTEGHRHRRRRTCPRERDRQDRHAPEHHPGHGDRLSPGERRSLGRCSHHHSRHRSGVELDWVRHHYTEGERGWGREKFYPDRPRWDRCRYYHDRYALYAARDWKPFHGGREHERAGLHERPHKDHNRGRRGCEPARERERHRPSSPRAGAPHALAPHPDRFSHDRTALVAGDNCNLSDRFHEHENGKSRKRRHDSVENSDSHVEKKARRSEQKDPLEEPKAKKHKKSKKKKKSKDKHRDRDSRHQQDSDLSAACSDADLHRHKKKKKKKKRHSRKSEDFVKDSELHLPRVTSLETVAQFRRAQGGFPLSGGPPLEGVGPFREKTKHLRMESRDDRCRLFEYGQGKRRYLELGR
Outline: (§1)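 Labelled DUBs were enriched with NeutrAvidin, digested with LysC and trypsin, and run by diaPASEF LC-MS/MS. The labelling used Biotin-Ahx-Ub-VS at 0.5 µM final for 1 h on HEK293T lysate (495 µg per sample) previously treated in triplicate with fragment at 200 µM or vehicle for 3 h. Values are average log2 fragment/vehicle ratios by unpaired t-test on global-median-normalised Spectronaut quantities of proteins with ≥2 unique peptides.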

USP46 = USP46 (UniProt P62068)
Outline: as §1

USP47 = target: T2, USP47 (UniProt Q96K76)
T2 sequence (whole entry): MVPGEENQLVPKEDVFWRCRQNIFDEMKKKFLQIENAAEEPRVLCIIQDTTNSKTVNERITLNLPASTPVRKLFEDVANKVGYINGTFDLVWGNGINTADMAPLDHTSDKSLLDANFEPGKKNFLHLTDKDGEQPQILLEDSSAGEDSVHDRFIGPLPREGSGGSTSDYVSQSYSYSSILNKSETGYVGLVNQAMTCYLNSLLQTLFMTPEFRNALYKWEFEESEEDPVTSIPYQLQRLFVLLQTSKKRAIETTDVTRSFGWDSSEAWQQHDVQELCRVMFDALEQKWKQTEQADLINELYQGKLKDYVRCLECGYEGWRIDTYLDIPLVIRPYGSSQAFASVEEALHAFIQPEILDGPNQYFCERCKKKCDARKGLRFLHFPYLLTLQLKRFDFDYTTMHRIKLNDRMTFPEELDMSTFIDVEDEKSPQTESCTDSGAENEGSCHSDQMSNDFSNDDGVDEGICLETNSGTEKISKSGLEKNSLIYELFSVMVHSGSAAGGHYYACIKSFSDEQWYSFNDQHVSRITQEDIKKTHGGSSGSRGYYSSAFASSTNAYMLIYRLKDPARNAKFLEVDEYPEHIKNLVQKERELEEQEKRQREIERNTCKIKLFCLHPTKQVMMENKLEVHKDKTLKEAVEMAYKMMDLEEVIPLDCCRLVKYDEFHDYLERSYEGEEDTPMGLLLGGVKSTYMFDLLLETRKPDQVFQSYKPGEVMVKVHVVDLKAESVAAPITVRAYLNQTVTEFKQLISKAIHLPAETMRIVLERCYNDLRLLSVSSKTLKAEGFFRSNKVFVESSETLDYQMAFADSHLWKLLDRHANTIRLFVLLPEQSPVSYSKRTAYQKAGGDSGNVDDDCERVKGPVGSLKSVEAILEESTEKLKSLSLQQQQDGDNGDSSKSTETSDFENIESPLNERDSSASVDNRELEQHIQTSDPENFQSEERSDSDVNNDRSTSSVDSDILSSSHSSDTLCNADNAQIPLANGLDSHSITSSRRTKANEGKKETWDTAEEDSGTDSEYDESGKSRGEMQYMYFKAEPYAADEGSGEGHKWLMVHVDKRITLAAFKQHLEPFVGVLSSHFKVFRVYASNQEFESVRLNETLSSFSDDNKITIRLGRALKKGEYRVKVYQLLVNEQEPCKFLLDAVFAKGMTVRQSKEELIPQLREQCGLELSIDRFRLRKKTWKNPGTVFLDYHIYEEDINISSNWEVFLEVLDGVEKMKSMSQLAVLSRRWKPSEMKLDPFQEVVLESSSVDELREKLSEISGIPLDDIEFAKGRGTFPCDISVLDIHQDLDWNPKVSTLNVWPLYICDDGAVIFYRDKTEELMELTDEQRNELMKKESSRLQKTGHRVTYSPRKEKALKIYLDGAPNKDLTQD
Outline: as §1

USP48 = target: T3, USP48 (UniProt Q86UV5)
T3 sequence (whole entry): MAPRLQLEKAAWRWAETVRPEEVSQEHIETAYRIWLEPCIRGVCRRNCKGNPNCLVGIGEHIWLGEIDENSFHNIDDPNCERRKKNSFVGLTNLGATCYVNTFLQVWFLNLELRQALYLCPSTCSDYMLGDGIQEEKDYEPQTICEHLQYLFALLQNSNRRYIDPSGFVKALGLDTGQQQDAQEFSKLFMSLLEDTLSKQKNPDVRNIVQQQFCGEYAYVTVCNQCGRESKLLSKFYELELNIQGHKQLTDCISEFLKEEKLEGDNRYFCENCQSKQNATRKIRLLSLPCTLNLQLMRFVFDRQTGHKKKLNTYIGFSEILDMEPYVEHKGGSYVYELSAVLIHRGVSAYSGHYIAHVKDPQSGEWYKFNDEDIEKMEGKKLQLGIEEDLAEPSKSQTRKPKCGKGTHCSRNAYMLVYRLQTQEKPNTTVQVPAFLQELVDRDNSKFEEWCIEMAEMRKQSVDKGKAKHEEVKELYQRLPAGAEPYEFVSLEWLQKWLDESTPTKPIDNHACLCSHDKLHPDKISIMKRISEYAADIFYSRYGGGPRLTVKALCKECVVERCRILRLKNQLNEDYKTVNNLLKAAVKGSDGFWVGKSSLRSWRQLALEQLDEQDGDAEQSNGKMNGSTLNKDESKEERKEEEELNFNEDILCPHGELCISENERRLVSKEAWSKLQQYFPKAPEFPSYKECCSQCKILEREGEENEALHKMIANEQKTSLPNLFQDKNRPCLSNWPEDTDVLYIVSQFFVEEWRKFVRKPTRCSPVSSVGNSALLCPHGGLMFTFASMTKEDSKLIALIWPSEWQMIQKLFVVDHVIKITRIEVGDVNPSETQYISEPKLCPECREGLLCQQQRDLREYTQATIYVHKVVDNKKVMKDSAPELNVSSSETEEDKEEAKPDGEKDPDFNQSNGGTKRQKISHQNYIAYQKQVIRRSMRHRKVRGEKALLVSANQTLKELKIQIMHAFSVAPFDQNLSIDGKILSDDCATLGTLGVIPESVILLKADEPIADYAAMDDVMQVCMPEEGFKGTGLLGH
Outline: as §1

USP5 = target: T4, USP5 (UniProt P45974)
T4 sequence (whole entry): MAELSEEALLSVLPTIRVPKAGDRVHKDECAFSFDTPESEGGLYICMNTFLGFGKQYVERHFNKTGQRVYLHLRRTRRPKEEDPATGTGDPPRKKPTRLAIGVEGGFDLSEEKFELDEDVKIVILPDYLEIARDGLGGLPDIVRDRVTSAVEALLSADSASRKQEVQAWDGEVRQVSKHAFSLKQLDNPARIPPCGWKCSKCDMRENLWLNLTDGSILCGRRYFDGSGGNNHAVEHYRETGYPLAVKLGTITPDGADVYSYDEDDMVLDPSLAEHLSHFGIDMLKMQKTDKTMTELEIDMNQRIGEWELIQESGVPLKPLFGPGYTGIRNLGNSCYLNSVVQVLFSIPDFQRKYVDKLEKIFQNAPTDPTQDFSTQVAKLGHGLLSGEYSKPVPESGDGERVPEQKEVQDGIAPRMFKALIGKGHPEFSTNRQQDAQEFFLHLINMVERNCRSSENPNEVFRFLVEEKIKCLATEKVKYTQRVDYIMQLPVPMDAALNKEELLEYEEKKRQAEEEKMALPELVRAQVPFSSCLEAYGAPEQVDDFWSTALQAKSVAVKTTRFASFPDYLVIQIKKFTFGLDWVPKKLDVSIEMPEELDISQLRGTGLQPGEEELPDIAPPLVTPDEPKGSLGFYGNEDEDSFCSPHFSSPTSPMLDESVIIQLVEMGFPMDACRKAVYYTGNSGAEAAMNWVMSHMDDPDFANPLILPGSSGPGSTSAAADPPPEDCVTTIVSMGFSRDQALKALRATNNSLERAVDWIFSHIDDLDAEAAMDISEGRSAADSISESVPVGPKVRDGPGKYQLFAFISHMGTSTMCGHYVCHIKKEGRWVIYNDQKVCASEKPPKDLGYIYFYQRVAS
Outline: as §1

USP54 = USP54 (UniProt Q70EL1)
Outline: as §1

USP7 = USP7 (UniProt Q93009)
Outline: as §1

USP8 = target: T5, USP8 (UniProt P40818)
T5 sequence (whole entry): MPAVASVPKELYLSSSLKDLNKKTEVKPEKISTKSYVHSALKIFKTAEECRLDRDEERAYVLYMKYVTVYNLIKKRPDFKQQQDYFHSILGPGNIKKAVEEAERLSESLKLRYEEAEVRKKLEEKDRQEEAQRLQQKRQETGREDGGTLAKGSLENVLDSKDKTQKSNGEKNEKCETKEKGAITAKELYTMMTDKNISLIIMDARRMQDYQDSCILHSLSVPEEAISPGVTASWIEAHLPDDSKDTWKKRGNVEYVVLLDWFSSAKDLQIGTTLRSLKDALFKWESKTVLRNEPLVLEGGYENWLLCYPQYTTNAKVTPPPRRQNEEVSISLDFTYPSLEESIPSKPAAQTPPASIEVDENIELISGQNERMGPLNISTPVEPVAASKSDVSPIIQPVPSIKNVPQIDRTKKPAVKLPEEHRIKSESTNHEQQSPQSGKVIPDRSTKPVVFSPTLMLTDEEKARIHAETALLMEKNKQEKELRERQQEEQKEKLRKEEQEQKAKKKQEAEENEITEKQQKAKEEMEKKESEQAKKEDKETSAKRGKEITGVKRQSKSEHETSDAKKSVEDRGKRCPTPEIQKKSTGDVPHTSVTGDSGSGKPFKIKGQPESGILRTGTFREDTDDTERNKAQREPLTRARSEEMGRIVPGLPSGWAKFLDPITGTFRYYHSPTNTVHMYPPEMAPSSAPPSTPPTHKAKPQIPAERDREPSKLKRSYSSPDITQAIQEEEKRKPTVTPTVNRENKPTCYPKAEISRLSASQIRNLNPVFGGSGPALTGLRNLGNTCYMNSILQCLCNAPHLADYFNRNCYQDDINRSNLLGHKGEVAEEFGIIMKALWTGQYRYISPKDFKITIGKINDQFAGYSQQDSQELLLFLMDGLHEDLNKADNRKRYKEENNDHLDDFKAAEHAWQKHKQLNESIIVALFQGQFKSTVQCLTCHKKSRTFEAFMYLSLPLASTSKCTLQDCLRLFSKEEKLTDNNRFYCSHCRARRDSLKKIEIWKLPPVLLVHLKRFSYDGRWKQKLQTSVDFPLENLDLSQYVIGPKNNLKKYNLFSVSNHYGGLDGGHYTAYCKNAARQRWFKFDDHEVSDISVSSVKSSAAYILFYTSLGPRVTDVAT
Outline: as §1

USP9X = USP9X (UniProt Q93008)
Outline: as §1

UniProt O00487 = target: UniProt O00487
Outline: as §1

Sequence of UniProt O00487 (O00487 whole entry): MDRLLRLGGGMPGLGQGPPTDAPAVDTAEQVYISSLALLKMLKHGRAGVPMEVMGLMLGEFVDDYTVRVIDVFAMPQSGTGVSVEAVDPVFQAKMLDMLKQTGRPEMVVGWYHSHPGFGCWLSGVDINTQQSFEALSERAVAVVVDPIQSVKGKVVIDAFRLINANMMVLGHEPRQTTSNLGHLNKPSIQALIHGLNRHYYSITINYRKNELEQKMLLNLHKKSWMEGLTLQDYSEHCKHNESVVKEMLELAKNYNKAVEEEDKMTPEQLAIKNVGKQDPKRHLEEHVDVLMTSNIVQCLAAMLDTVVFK
Sequence of USP9X (Q93008 whole entry): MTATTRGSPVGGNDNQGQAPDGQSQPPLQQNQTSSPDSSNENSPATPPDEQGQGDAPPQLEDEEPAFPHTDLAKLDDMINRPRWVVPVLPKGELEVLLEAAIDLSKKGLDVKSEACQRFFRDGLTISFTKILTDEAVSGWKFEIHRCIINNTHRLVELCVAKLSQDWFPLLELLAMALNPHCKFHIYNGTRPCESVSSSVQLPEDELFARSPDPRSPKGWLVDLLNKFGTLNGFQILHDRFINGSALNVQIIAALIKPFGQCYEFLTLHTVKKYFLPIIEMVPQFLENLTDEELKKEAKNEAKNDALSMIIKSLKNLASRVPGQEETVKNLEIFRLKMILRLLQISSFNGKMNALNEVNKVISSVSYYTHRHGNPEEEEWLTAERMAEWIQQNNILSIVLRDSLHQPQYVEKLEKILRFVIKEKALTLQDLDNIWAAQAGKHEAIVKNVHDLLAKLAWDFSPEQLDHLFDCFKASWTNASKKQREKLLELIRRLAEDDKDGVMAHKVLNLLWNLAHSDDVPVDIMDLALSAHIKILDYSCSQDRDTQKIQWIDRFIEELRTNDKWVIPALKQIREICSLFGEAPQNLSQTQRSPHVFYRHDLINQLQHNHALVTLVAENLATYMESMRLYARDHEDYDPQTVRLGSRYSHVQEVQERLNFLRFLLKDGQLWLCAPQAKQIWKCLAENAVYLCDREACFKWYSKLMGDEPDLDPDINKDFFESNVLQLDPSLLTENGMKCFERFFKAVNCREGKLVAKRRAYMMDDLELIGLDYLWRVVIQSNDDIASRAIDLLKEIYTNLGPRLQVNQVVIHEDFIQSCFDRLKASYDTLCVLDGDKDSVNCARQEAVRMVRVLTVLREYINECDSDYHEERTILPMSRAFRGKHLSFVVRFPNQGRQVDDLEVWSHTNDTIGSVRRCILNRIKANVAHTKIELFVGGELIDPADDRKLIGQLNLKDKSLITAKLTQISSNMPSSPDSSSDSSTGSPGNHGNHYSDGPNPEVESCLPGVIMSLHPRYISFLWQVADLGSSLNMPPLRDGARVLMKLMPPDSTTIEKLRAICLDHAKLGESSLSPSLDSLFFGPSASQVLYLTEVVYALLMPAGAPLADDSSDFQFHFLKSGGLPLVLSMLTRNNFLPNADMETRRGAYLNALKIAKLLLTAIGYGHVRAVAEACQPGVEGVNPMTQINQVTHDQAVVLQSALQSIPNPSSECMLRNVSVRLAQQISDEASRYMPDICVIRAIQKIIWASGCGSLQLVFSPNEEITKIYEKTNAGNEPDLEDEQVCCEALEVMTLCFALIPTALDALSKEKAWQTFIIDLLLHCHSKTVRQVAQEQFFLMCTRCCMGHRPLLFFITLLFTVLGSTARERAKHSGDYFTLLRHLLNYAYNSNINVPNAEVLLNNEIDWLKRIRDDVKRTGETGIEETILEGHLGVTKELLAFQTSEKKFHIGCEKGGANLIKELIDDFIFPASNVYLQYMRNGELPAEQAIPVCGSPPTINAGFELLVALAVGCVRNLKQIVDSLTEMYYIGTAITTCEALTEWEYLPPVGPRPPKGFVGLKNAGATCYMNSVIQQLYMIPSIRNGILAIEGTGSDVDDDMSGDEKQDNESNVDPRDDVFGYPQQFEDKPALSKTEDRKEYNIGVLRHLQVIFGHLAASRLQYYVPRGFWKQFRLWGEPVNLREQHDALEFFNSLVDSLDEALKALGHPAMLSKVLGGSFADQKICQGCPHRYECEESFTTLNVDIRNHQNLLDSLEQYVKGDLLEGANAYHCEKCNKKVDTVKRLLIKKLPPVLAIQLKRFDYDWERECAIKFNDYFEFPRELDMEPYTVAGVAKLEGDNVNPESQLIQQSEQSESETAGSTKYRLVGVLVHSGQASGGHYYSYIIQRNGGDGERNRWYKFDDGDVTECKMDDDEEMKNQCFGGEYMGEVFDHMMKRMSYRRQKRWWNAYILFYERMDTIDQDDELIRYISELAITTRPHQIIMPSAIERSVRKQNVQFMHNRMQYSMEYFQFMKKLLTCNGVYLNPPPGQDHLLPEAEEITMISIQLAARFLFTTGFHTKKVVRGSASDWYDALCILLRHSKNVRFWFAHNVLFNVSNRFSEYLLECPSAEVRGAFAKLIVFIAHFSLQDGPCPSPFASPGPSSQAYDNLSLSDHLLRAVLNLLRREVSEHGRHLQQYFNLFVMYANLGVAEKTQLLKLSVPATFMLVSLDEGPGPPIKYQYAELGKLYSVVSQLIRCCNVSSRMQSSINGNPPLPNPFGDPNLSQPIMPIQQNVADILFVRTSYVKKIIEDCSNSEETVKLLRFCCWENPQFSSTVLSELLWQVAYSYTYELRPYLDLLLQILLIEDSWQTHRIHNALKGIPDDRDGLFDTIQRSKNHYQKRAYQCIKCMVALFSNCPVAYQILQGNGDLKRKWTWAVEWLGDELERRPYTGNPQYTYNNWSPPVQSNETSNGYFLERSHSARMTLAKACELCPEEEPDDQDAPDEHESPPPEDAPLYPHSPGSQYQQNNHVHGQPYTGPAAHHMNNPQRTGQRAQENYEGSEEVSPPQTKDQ
Sequence of USP46 (P62068 whole entry): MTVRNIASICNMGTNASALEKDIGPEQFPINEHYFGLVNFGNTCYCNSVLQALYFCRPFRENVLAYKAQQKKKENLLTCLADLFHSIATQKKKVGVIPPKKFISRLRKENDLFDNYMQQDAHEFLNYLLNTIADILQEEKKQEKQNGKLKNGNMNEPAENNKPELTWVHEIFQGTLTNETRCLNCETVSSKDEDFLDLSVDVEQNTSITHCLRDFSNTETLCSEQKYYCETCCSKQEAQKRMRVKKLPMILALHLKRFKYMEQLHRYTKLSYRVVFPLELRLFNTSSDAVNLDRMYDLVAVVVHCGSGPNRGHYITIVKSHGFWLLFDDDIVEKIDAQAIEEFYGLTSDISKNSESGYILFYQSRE
Sequence of USP7 (Q93009 whole entry, looked up): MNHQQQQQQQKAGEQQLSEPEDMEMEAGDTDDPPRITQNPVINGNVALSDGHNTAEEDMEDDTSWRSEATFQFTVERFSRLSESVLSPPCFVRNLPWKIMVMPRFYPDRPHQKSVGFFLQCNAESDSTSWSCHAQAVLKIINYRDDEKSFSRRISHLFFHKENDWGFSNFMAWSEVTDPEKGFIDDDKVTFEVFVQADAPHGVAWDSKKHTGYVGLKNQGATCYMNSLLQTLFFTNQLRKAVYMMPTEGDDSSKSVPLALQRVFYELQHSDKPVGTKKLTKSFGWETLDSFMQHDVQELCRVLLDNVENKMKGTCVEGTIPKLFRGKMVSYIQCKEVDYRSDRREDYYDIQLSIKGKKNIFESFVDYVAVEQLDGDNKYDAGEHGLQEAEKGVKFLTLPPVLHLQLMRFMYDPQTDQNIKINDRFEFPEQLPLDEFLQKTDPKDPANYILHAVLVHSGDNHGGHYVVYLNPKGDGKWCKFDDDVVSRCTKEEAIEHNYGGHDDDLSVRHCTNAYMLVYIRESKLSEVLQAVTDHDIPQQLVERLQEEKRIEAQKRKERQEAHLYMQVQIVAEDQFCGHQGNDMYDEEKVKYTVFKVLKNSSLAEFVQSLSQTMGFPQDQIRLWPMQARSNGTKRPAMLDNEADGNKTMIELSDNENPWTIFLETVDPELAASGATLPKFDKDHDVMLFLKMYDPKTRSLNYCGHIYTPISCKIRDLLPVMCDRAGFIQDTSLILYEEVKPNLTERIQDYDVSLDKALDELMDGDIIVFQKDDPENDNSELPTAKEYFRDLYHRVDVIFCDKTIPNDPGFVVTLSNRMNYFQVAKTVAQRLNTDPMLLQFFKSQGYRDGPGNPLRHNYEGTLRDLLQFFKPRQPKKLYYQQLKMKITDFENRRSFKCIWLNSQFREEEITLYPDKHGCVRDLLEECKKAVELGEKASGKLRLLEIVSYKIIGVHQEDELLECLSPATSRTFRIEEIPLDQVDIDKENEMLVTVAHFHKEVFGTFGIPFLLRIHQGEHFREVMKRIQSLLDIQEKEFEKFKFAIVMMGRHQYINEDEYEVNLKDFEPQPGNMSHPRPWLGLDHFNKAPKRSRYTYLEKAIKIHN

Row | Compound | log2 ratio of Biotin-Ahx-Ub-VS probe labelling (USP42) | log2 ratio of Biotin-Ahx-Ub-VS probe labelling (USP46) | log2 ratio of Biotin-Ahx-Ub-VS probe labelling (USP47) | log2 ratio of Biotin-Ahx-Ub-VS probe labelling (USP48) | log2 ratio of Biotin-Ahx-Ub-VS probe labelling (USP5) | log2 ratio of Biotin-Ahx-Ub-VS probe labelling (USP54) | log2 ratio of Biotin-Ahx-Ub-VS probe labelling (USP7) | log2 ratio of Biotin-Ahx-Ub-VS probe labelling (USP8) | log2 ratio of Biotin-Ahx-Ub-VS probe labelling (USP9X) | log2 ratio of Biotin-Ahx-Ub-VS probe labelling (UniProt O00487)
1 | O=C(CCl)N1c2ccccc2NC(=O)C12CCCC2 | 0.622 | -0.278 | 0.0188 | -1.04 (active) | 0.581 | -0.355 | -2.11 (active) | 0.279 | -0.316 | 0.0785
2 | Cc1ccc(CN(C)C(=O)CCl)o1 | 0.191 | -0.175 | 0.0147 | -0.264 | 0.245 | 0.355 | -0.538 | -0.199 | -0.23 | -0.0611
